From the supplement of paper PMC10646978
± gives the standard deviation.

Tested on: RAW-Dual (murine macrophage reporter line)
Test: NF-kB reporter (SEAP) activity fold change vs agonist alone; higher = enhanced NF-kB activity
Details: modulator concentration 10 µM; agonist: MPLA […]
How it was run: (§1)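 In 384-well plates holding 50 000 RAW-Dual murine macrophage reporter cells per well, compound at 10 μM final was pre-incubated for 1 hour at 37 °C, after which a PRR agonist was added overnight. Supernatant SEAP read with QUANTI-Blue at 620 nm absorbance reported NF-κB, and Lucia luciferase read with QUANTI-Luc luminescence reported IRF. Fold change values come from dividing each reporter signal by the mean of agonist-only control wells on the same plate, averaged over replicate plates with propagated errors.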

| Structure (SMILES) | NF-kB reporter |
| --- | --- |
| O=C(CCn1c(=O)oc2ccccc21)Nc1ccccc1 | 0.881 ± 0.08 |
| O=C(Nc1ccncc1)c1ccc(OCC2CCOCC2)nc1 | 1.28 ± 0.082 |
| CNCC[C@@H](Oc1ccccc1C)c1ccccc1.Cl | 1.26 ± 0.085 |
| Brc1ccc2ncnc(Nc3ccccc3)c2c1 | 1.04 ± 0.029 |
| O=C(NC12CC3CC(CC(C3)C1)C2)N1CCOCC1 | 0.989 ± 0.12 |
| Cc1cc(NC2CCCC2)nc2ccccc12 | 1.91 ± 0.27 |
| O=C(CCC(=O)OCC(=O)c1cccs1)Nc1ccc(Oc2ccccc2)cc1 | 1.04 ± 0.12 |
| COC(=O)C1C(=O)C(=CNCc2ccccc2)C(=O)CC1(C)C (stereo not drawn) | 0.943 ± 0.035 |
| Cc1cnc(NC(=O)C2=C(O)c3ccccc3S(=O)(=O)N2C)s1 | 0.953 ± 0.066 |
| NNC(=O)CN1C(=O)C2CC=C(Cl)CC2C1=O (stereo not drawn) | 0.954 ± 0.035 |
| O=C(COc1ccc2ccccc2c1)Nc1cnoc1 | 1.12 ± 0.088 |
| Br.Fc1ccc(-c2csc(Nc3ccc4c(c3)OCO4)n2)cc1 | 1.02 ± 0.038 |
| Cc1occc1C(=O)Nc1ccc([N+](=O)[O-])cc1Cl | 0.898 ± 0.026 |
| Cn1cnc2cc(NCc3ccc(Br)cc3)ccc21 | 0.984 ± 0.1 |
| C[C@H](NC(=O)C(=O)Nc1ccccc1C(C)(C)C)C(=O)N[C@@H](CC(=O)O)C(=O)COc1c(F)c(F)cc(F)c1F | 1.69 ± 0.12 |
| O=C(NCCc1csc(-c2ccc(F)cc2)n1)c1ccc(Br)cc1 | 1.19 ± 0.043 |
| CCN(CC)Cc1cc(Nc2ccnc3cc(Cl)ccc23)ccc1O.Cl.Cl.O.O | 0.944 ± 0.068 |
| CC1(C)CCC2(C(=O)O)CCC3(C)C(=CCC4C5(C)CCC(O)C(C)(C)C5CCC43C)C2C1 (stereo not drawn) | 0.942 ± 0.095 |
| NNC(=O)c1ccncc1 | 1.31 ± 0.14 |
| O=C(Nc1ccccn1)NC1CCS(=O)(=O)C1 (stereo not drawn) | 0.748 ± 0.14 |

| Structure (SMILES) | NF-kB reporter |
| --- | --- |
| Cc1ccccc1CC(CC(=O)O)C(=O)O (stereo not drawn) | 0.93 ± 0.094 |
| COc1ccc(Cn2cc3c(-c4ccc(F)cc4)nnc-3c3cc(OC)c(OC)cc32)cc1 | 2.16 ± 0.1 |
| CC(C)c1ccc(N(CC(=O)NCCSCc2ccc(Cl)cc2)S(C)(=O)=O)cc1 | 0.918 ± 0.08 |
| Nc1ccc(C=Cc2ccccc2)cc1 | 0.976 ± 0.034 |
| COc1nn(C)cc1C(=O)Nc1ccc(C(=O)NCCN2CCOCC2)cc1 | 0.893 ± 0.042 |
| CC12CCC(=O)C=C1C=CC1C2CCC2(C)C1CCC21CCC(=O)O1 (stereo not drawn) | 0.93 ± 0.059 |
| CC(=O)Nc1cc2nc3ccccc3nc2cc1NC(C)=O | 0.955 ± 0.041 |
| C[C@H](Nc1ncnc2[nH]cnc12)c1cc2cccc(Cl)c2c(=O)n1-c1ccccc1 | 0.859 ± 0.024 |
| COc1ccc(C(=O)Nc2cc(C)nc3c(C)cc(C)cc23)cc1OC | 0.838 ± 0.055 |
| CS(=O)(=O)N(CC(=O)NCCSCc1cccc(Cl)c1)c1cccc(Cl)c1 | 1.1 ± 0.15 |
| O=C(O)CCCCC1SCC2NC(=O)NC21 (stereo not drawn) | 0.96 ± 0.078 |
| COc1ccc(NC(=O)CN(c2ccc(C)c(C)c2)S(C)(=O)=O)cc1 | 1.07 ± 0.12 |
| O=C(CCCN1CCC(O)(c2ccc(Cl)cc2)CC1)c1ccc(F)cc1 | 1.12 ± 0.098 |
| Cn1nc(CNS(=O)(=O)c2cccc(C(F)(F)F)c2)c2c1CCOC2 | 1.02 ± 0.065 |
| CC1CCN(C2CC(=O)N(c3ccc(S(=O)(=O)N4CCOCC4)cc3)C2=O)CC1 (stereo not drawn) | 0.843 ± 0.05 |
| COc1ccc2cc1Oc1ccc(cc1)C[C@H]1c3c(cc4c(c3Oc3cc5c(cc3OC)CCN(C)[C@@H]5C2)OCO4)CCN1C | 0.928 ± 0.059 |
| COc1ccc(C(=O)ON=C(N)c2ccc(OC)c(OC)c2)cc1OC | 0.971 ± 0.086 |
| Cc1ccc(S(=O)(=O)NC(=O)NN2CC3CCCC3C2)cc1 (stereo not drawn) | 0.973 ± 0.061 |
| CCc1cnn2c(NCc3ccc[n+]([O-])c3)cc(N3CCCC[C@H]3CCO)nc12 | 0.114 ± 0.0049 |

Tested on: RAW-Dual (murine macrophage reporter line)
Test: IRF reporter (Lucia luciferase) activity fold change vs agonist alone; higher = enhanced IRF activity
Details: modulator concentration 10 µM; agonist: 3'3'-cGAMP 10 ug/mL
How it was run: as §1

| Structure (SMILES) | IRF reporter |
| --- | --- |
| O=C(CCn1c(=O)oc2ccccc21)Nc1ccccc1 | 0.969 ± 0.032 |
| O=C(Nc1ccncc1)c1ccc(OCC2CCOCC2)nc1 | 1.22 ± 0.083 |
| CNCC[C@@H](Oc1ccccc1C)c1ccccc1.Cl | 1.02 ± 0.11 |
| Brc1ccc2ncnc(Nc3ccccc3)c2c1 | 0.357 ± 0.021 |
| O=C(NC12CC3CC(CC(C3)C1)C2)N1CCOCC1 | 0.993 ± 0.027 |
| Cc1cc(NC2CCCC2)nc2ccccc12 | 1.12 ± 0.068 |
| O=C(CCC(=O)OCC(=O)c1cccs1)Nc1ccc(Oc2ccccc2)cc1 | 0.995 ± 0.05 |
| COC(=O)C1C(=O)C(=CNCc2ccccc2)C(=O)CC1(C)C (stereo not drawn) | 1.04 ± 0.18 |
| Cc1cnc(NC(=O)C2=C(O)c3ccccc3S(=O)(=O)N2C)s1 | 0.927 ± 0.036 |
| NNC(=O)CN1C(=O)C2CC=C(Cl)CC2C1=O (stereo not drawn) | 0.999 ± 0.088 |
| O=C(COc1ccc2ccccc2c1)Nc1cnoc1 | 0.92 ± 0.053 |
| Br.Fc1ccc(-c2csc(Nc3ccc4c(c3)OCO4)n2)cc1 | 0.315 ± 0.022 |
| Cc1occc1C(=O)Nc1ccc([N+](=O)[O-])cc1Cl | 1.02 ± 0.088 |
| Cn1cnc2cc(NCc3ccc(Br)cc3)ccc21 | 0.805 ± 0.045 |
| C[C@H](NC(=O)C(=O)Nc1ccccc1C(C)(C)C)C(=O)N[C@@H](CC(=O)O)C(=O)COc1c(F)c(F)cc(F)c1F | 0.51 ± 0.037 |
| O=C(NCCc1csc(-c2ccc(F)cc2)n1)c1ccc(Br)cc1 | 0.693 ± 0.027 |
| CCN(CC)Cc1cc(Nc2ccnc3cc(Cl)ccc23)ccc1O.Cl.Cl.O.O | 1.39 ± 0.23 |
| CC1(C)CCC2(C(=O)O)CCC3(C)C(=CCC4C5(C)CCC(O)C(C)(C)C5CCC43C)C2C1 (stereo not drawn) | 0.878 ± 0.03 |
| NNC(=O)c1ccncc1 | 0.91 ± 0.028 |
| O=C(Nc1ccccn1)NC1CCS(=O)(=O)C1 (stereo not drawn) | 0.881 ± 0.12 |

| Structure (SMILES) | IRF reporter |
| --- | --- |
| Cc1ccccc1CC(CC(=O)O)C(=O)O (stereo not drawn) | 1.03 ± 0.048 |
| COc1ccc(Cn2cc3c(-c4ccc(F)cc4)nnc-3c3cc(OC)c(OC)cc32)cc1 | 1.79 ± 0.12 |
| CC(C)c1ccc(N(CC(=O)NCCSCc2ccc(Cl)cc2)S(C)(=O)=O)cc1 | 0.588 ± 0.04 |
| Nc1ccc(C=Cc2ccccc2)cc1 | 0.174 ± 0.012 |
| COc1nn(C)cc1C(=O)Nc1ccc(C(=O)NCCN2CCOCC2)cc1 | 0.979 ± 0.049 |
| CC12CCC(=O)C=C1C=CC1C2CCC2(C)C1CCC21CCC(=O)O1 (stereo not drawn) | 0.963 ± 0.034 |
| CC(=O)Nc1cc2nc3ccccc3nc2cc1NC(C)=O | 1.09 ± 0.28 |
| C[C@H](Nc1ncnc2[nH]cnc12)c1cc2cccc(Cl)c2c(=O)n1-c1ccccc1 | 0.728 ± 0.041 |
| COc1ccc(C(=O)Nc2cc(C)nc3c(C)cc(C)cc23)cc1OC | 0.501 ± 0.038 |
| CS(=O)(=O)N(CC(=O)NCCSCc1cccc(Cl)c1)c1cccc(Cl)c1 | 1.02 ± 0.033 |
| O=C(O)CCCCC1SCC2NC(=O)NC21 (stereo not drawn) | 0.953 ± 0.072 |
| COc1ccc(NC(=O)CN(c2ccc(C)c(C)c2)S(C)(=O)=O)cc1 | 0.88 ± 0.046 |
| O=C(CCCN1CCC(O)(c2ccc(Cl)cc2)CC1)c1ccc(F)cc1 | 1.05 ± 0.071 |
| Cn1nc(CNS(=O)(=O)c2cccc(C(F)(F)F)c2)c2c1CCOC2 | 0.955 ± 0.035 |
| CC1CCN(C2CC(=O)N(c3ccc(S(=O)(=O)N4CCOCC4)cc3)C2=O)CC1 (stereo not drawn) | 1.02 ± 0.025 |
| COc1ccc2cc1Oc1ccc(cc1)C[C@H]1c3c(cc4c(c3Oc3cc5c(cc3OC)CCN(C)[C@@H]5C2)OCO4)CCN1C | 0.786 ± 0.045 |
| COc1ccc(C(=O)ON=C(N)c2ccc(OC)c(OC)c2)cc1OC | 0.933 ± 0.078 |
| Cc1ccc(S(=O)(=O)NC(=O)NN2CC3CCCC3C2)cc1 (stereo not drawn) | 0.901 ± 0.082 |
| CCc1cnn2c(NCc3ccc[n+]([O-])c3)cc(N3CCCC[C@H]3CCO)nc12 | 0.0244 ± 0.0044 |
